Results as given in patent publication US20140271602, “NUCLEOTIDE-SPECIFIC RECOGNITION SEQUENCES FOR DESIGNER TAL EFFECTORS” (THE BROAD INSTITUTE INC., published 2014).

Target: T1, TALE1-NH (CACNA1C site 1 activator) (Xanthomonas (engineered), UniProt P14727 SEQ:1-983)
T1 chain: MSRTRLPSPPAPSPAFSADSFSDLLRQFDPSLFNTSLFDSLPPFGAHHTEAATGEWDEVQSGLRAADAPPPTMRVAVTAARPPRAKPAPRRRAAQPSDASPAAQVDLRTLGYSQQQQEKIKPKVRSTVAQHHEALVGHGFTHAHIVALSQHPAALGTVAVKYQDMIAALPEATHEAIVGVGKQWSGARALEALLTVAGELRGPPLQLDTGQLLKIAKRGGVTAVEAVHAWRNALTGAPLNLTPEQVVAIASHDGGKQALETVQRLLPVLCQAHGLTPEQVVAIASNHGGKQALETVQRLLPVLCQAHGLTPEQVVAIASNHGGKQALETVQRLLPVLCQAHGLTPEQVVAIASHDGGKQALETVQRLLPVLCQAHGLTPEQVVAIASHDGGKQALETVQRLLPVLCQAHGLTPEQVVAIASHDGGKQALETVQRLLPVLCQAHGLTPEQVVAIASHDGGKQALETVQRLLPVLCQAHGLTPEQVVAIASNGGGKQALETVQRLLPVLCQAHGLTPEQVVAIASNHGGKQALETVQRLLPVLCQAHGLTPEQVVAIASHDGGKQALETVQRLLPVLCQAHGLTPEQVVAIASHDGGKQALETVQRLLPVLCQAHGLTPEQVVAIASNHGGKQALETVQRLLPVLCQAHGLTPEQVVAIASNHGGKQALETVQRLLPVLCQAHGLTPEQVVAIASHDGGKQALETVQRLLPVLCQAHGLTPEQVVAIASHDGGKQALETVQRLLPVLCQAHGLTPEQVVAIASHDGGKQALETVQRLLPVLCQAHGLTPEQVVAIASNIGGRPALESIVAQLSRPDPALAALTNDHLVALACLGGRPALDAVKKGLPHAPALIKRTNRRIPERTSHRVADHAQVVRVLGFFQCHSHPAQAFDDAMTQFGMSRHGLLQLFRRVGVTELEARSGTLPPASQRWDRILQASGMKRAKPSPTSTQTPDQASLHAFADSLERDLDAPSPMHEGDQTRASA
Assay: cell_activity; luciferase reporter
Details: tags: VP64, 2A-GFP; dsDNA, one strand shown
Experimental: TALEs using NN, NK, NH, and HN as the G-targeting RVD were synthesized to target two distinct 18 bp target sites in the human CACNA1C locus. Changes in mRNA are measured using qRT-PCR as described previously. VP64, VP64 transcription activation domain. All results are collected from three independent experiments in HEK 293FT cells. Error bars indicate s.e.m.; n=3. FIG. 19(b) discloses SEQ ID NOS 63 and 62, respectively, in order of appearance.
To determine whether NH and HN are suitable replacements for NN as the G-specific RVD, specificity and activity strength of NN, NK, NH, and HN were directly compared. Two 18 bp targets within the CACNA1C locus in the human genome were chosen and four TALEs for each target were constructed, using NN, NK, NH, or HN as the G-targeting RVD (FIG. 19a). […] For each CACNA1C target site, four luciferase reporters were constructed: wild type genomic target, and wild type target with 2, 4, or all guanines mutated into adenines (FIG. 19a, G-to-A reporters), and compared the activity of each TALE using these reporters (FIG. 19a). […] Thus, focus was placed on the RVDs NN, NK, and NH in subsequent experiments to assess their usefulness in modulating transcription at endogenous human genome targets.

Sequence | binding signal
TCAACCCCTACCAACCCA | < 10 % of wild-type site activation
TCAACCCCTGCCGGCCCA | 71.4 % reduction vs wild-type site
